Data published in the supplement of paper PMC9694430.

Tests used:
Experiment in all cases: thermal shift delta Tm vs DMSO control; higher = stronger stabilization (binding)
Settings in all cases: 12.5 µM; protein concentration 2 µM
[1] = system: LOC_OS04G57630-cb004
Method in brief: (§1)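 Compounds dissolved in DMSO were added to purified rice kinase domain constructs, which had been expressed in E. coli, for differential scanning fluorimetry. Each well held 19.5 μl of 2 μM kinase in 100 mM potassium phosphate pH 7.5, 150 mM NaCl, 10% glycerol and 5 × SYPRO Orange. Fluorescence was followed from 25°C to 95°C at a rate of 0.05°C/s. Shifts in Boltzmann-fitted melting temperature are triplicate means relative to DMSO-only protein.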

[2] = system: LOC_OS05G07850-cb002
Method in brief: as §1

[3] = system: LOC_OS05G16824-cb004
Method in brief: as §1

[4] = system: LOC_OS05G28520-cb001
Method in brief: as §1

[5] = system: LOC_OS05G30820-cb001
Method in brief: as §1

[6] = system: LOC_OS05G43570-cb004
Method in brief: as §1

[7] = system: LOC_OS06G16330-cb003
Chain of LOC_OS06G16330-cb003 (as listed by the source): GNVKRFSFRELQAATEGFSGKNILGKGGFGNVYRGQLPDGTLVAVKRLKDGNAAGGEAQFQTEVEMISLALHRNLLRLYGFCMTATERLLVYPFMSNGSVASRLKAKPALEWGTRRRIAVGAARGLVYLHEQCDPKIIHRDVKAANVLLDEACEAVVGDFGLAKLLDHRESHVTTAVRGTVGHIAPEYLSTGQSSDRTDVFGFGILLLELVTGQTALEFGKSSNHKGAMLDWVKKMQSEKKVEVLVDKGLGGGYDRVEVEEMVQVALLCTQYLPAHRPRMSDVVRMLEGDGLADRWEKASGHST
Method in brief: as §1

[8] = system: T1, LOC_OS06G22820-cb001
T1 sequence (whole entry): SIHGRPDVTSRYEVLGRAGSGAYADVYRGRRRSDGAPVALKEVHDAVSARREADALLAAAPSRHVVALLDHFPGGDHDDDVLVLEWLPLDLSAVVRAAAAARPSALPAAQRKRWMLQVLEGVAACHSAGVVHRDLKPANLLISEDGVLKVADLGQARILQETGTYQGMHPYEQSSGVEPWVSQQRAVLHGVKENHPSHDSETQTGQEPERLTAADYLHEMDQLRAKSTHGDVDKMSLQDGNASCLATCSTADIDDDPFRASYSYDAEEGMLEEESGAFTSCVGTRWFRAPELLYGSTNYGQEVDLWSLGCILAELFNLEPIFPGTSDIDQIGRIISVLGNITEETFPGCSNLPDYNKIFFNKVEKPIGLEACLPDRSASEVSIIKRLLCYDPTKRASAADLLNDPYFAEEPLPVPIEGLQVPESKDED
Method in brief: as §1

[9] = system: LOC_OS07G06570-cb004
Method in brief: as §1

[10] = system: LOC_OS07G07230-cb001
Method in brief: as §1

Row | SMILES | thermal shift delta Tm [1] [°C] | thermal shift delta Tm [2] [°C] | thermal shift delta Tm [3] [°C] | thermal shift delta Tm [4] [°C] | thermal shift delta Tm [5] [°C] | thermal shift delta Tm [6] [°C] | thermal shift delta Tm [7] [°C] | thermal shift delta Tm [8] [°C] | thermal shift delta Tm [9] [°C] | thermal shift delta Tm [10] [°C]
1 | CCc1cncnc1N1CCN(Cc2nc3ccc(C(F)(F)F)cc3[nH]2)CC1 | -0.2 | -0.11 | -2.67 | -0.08 | 0.66 | 0.46 | 0.02 | 0.76 | 0.84 | -0.27
2 | NC(=O)c1ccc(N(C(N)=O)c2c(F)cccc2F)nc1-c1ccc(F)cc1F | 0.21 | -0.33 | -5.64 | 0.58 | 0.41 | 0.22 | -0.58 | 0.8 | 1.05 | 0.18
3 | CCc1cccc(CC)c1NC(=O)N1Cc2[nH]nc(NC(=O)c3ccc(N4CCN(C)CC4)cc3)c2C1 | 0.89 | 5.74 | 1.16 | 0.11 | 0.78 | 0.47 | 2.93 | 1.47 | 1.26 | 0.12
4 | CCc1nc(-c2cccc(C)c2)c(-c2ccnc(NC(=O)c3ccccc3)c2)s1 | 0.17 | 4.1 | -0.96 | 0.55 | 0.63 | -0.08 | 0.66 | 0.77 | 1.16 | -0.21
5 | CC(C)(C)c1nc(-c2cccc(NS(=O)(=O)c3c(F)cccc3F)c2F)c(-c2ccnc(N)n2)s1 | 1.63 | 9.38 | 8.29 | 0.83 | 3.66 | 0.62 | 3.39 | 0.62 | 0.8 | 0.6
6 | CNS(=O)(=O)C[C@H]1CC[C@H](N(C)c2[nH]cnc3nccc2-3)CC1 [Oclacitinib] | 0.5 | 7.33 | -0.02 | 0.31 | 0.53 | 0.33 | 3.72 | 0.36 | 1.6 | 0.51
7 | O=C1Nc2ccccc2/C1=C1/Nc2ccccc2C1=O [Indirubin] | 0.28 | 5.1 | -2.11 | 0.79 | 1.11 | 0.4 | 0.35 | 0.47 | 1.39 | 0.66
8 | O=C1Cc2c([nH]c3ccc(Br)cc23)-c2ccccc2N1 [Kenpaullone] | 2.67 | 7.41 | 3.07 | 1 | 2.18 | 1.21 | 2.59 | 0.96 | -0.23 | 0.05
9 | O=c1ncn2nc(Sc3ccc(F)cc3F)ccc2c1-c1c(Cl)cccc1Cl | 0.07 | 0.12 | 0.83 | 0.17 | 0.49 | 0.49 | -0.01 | 0.66 | 0.75 | 0.14
10 | CCS(=O)(=O)N1CC(CC#N)(n2cc(-c3ncnc4[nH]ccc34)cn2)C1 | -0.03 | 4.2 | -0.69 | 0.54 | 0.72 | 0.88 | 2.6 | 0.77 | 1.1 | 0.82
11 | Nc1nc(Nc2ccc(S(N)(=O)=O)cc2)nn1C(=O)c1c(F)cccc1F | 1.19 | 12.5 | 8.94 | 0.98 | 1.95 | 0.82 | 8.67 | -0.12 | 1.81 | 0.21
12 | C=CC(=O)N1CCC(Oc2cc3c(Nc4ccc(Cl)c(Cl)c4F)ncnc3cc2OC)CC1 [Poziotinib (HM781-36B)] | 0.32 | 4.97 | -0.85 | 0.58 | 0.44 | 0.15 | 8.31 | 0.44 | 0.72 | 0.28
13 | O=C1Nc2ccc(CN3C(=O)CSC3=O)cc2/C1=C/c1cc(CN2CCOCC2)c[nH]1 | 1.02 | 6.39 | 8.47 | 0.01 | 0.12 | 0.23 | 9.36 | 1.05 | 1.86 | 0.48
14 | C=C(C)[C@@H]1CC[C@]2(C)CC[C@]3(C)[C@H](CC[C@@H]4[C@@]5(C)CC[C@H](O)C(C)(C)[C@@H]5CC[C@]43C)[C@@H]12 [Lupeol] | 0.77 | 0.82 | 1.84 | 0.13 | 0.38 | 0.49 | -2.09 | 0.12 | 1.26 | 0.62
15 | NC(=O)c1cnc2[nH]ccc2c1N[C@@H]1[C@@H]2CC3C[C@H]1C[C@@](O)(C3)C2 | 1.22 | 12.5 | 8.26 | 0.32 | 2.71 | 0.73 | 5.88 | 0.43 | 1.29 | 0.84
16 | CN1CCN(S(=O)(=O)c2ccc(-c3cnc(N)c(C(=O)Nc4cccnc4)n3)cc2)CC1 | 0.6 | 7.93 | 1.41 | 0.68 | 0.46 | -0.03 | 2.59 | 0.9 | 1.34 | 0.52
17 | CC(=O)Nc1nc(C)c(-c2ccc(Cl)c(S(=O)(=O)NCCO)c2)s1 | 0.23 | 4.94 | 0.69 | 0.59 | 0.4 | 0.87 | 0.63 | 0.43 | 0.81 | -0.01
18 | CCOc1cc(C(=O)N2CCC(N3CCN(C)CC3)CC2)ccc1Nc1ncc2c(n1)N(C1CCCC1)c1ccccc1C(=O)N2C | -0.22 | 1.11 | 0.71 | 0.22 | 0.32 | 0.17 | 0.04 | 0.34 | 0.95 | -0.25
19 | CC(C)NC(=O)COc1cccc(-c2nc(Nc3ccc4[nH]ncc4c3)c3ccccc3n2)c1 | 0.57 | 1.61 | -3.52 | 0.71 | 0.73 | 0.42 | 0.58 | 0.84 | 0.26 | -0.31

Row | SMILES | thermal shift delta Tm [1] [°C] | thermal shift delta Tm [2] [°C] | thermal shift delta Tm [3] [°C] | thermal shift delta Tm [4] [°C] | thermal shift delta Tm [5] [°C] | thermal shift delta Tm [6] [°C] | thermal shift delta Tm [7] [°C] | thermal shift delta Tm [8] [°C] | thermal shift delta Tm [9] [°C] | thermal shift delta Tm [10] [°C]
20 | CCCCCCCCCCCCCCCCOP(=O)([O-])OCC[N+](C)(C)C [Miltefosine] | -0.37 | -1.01 | -3.83 | -3.02 | -0.84 | -1.92 | -5.12 | -0.23 | -2.61 | -2.12
21 | C[C@H]1[C@H](C)CC[C@]2(C(=O)O)CC[C@]3(C)C(=CC[C@@H]4[C@@]5(C)C[C@@H](O)[C@H](O)[C@@](C)(CO)[C@@H]5CC[C@]43C)[C@H]12 [Asiatic Acid] | 0.45 | 0.11 | -3.69 | 0.47 | 0.73 | 1.08 | -0.23 | 0.71 | 0.82 | 0.24
22 | COc1ccc(Oc2cc(NCCC(F)(F)F)c3ncc(-c4ccc(C(=O)NC5CC5)c(C)c4)n3n2)c(F)c1F | 0.38 | 2.11 | -2.18 | 1.04 | 0.67 | 0.63 | 0.09 | 0.73 | -0.39 | 1.65
23 | CC[C@H](CO)Nc1nc(NCc2ccccc2)c2ncn(C(C)C)c2n1 [Roscovitine (Seliciclib,CYC202)] | -0.29 | 0.09 | -1.49 | 0.43 | 0.33 | 0.28 | 0.01 | 0.63 | 0.88 | 0.44
24 | N#Cc1c(NC(=O)c2cccc3ccccc23)sc2c1CCCC2 [JNK Inhibitor IX] | 0.22 | 0.04 | -1.1 | 0.77 | 0.43 | 0.27 | -0.09 | 0.6 | 0.83 | 0.4
25 | COC(=O)N[C@@H](C)CNc1nccc(-c2cn(C(C)C)nc2-c2cc(Cl)cc(NS(C)(=O)=O)c2F)n1 [Encorafenib (LGX818)] | -0.17 | 5.07 | -3.57 | 0.85 | 0.58 | 0.22 | 1.92 | 0.46 | 1.58 | 0.67
26 | COc1ncc(-c2cc(-c3ncc(CN4C[C@@H](C)O[C@@H](C)C4)o3)c3cn[nH]c3c2)cc1NS(C)(=O)=O | 0.12 | 1.71 | -0.4 | 0.61 | 0.21 | 0.39 | -0.32 | 0.44 | 0.86 | 0.19
27 | FC(F)(F)c1ccc(/C=C/c2nc(COc3ccc(CCCCn4ccnn4)cc3)co2)cc1 [Mubritinib (TAK 165)] | 0.31 | 0.65 | -1.49 | 0.05 | 0.57 | 0.39 | -0.19 | 0.32 | 0.47 | -1.09
28 | O=c1c(O)c(-c2ccc(O)c(O)c2)oc2cc(O)cc(O)c12 [Quercetin] | 0.22 | 10.2 | 3.82 | 0.95 | 0.67 | 1.19 | 5.31 | 1.15 | -0.26 | -0.07
29 | CNC(=O)CN1CCC(Oc2cc3c(Nc4cccc(Cl)c4F)ncnc3cc2OC)CC1 [Sapitinib (AZD8931)] | 0 | 3.04 | -12 | -0.17 | 0.6 | 0.17 | 1.14 | 0.37 | 0.48 | -0.24
30 | CC[C@@H]1C(=O)N(C)c2cnc(Nc3ccc(C(=O)N[C@H]4CC[C@H](N5CCN(CC6CC6)CC5)CC4)cc3OC)nc2N1C(C)C [Volasertib (BI 6727)] | 0.28 | 1.33 | 2.5 | -0.32 | 0.58 | 0.4 | 0.46 | 0.34 | 0.62 | -0.12
31 | COc1cc2nccc(Oc3ccc(NC(=O)Nc4cc(C)on4)c(Cl)c3)c2cc1OC [Tivozanib (AV-951)] | 3.28 | 9.77 | 2.86 | 2.41 | 0.62 | 0.21 | 10.8 | 0.55 | 0.52 | -0.04
32 | Cc1cc(Nc2nc(N[C@@H](C)c3ncc(F)cn3)ncc2Cl)[nH]n1 | 0.37 | 10.9 | 8.64 | 0.22 | 1.6 | 0.91 | 7.15 | 0.49 | 0.97 | 0.17
33 | CO[C@H]1C[C@@H]2CC[C@@H](C)[C@@](O)(O2)C(=O)C(=O)N2CCCC[C@H]2C(=O)O[C@H]([C@H](C)C[C@@H]2CC[C@@H](OP(C)(C)=O)[C@H](OC)C2)CC(=O)[C@H](C)/C=C(\C)[C@@H](O)[C@@H](OC)C(=O)[C@H](C)C[C@H](C)/C=C/C=C/C=C/1C [Ridaforolimus (Deforolimus, MK-8669)] | -0.31 | 0.02 | -1.14 | 0.42 | 0.41 | 0.24 | -0.22 | 0.77 | 1.03 | 0.31
34 | c1cn2cc(-c3ccc4cn[nH]c4c3)nc(Nc3ccc(N4CCOCC4)cc3)c2n1 [Entospletinib (GS-9973)] | 0.36 | 7.87 | 0.89 | 1.02 | 0.84 | 0.74 | 9.22 | 0.27 | 1.71 | 0.6
35 | Cc1cc(F)c(Nc2ncnc3cc(OCc4ccccc4)ccc23)cc1O | -0.1 | 1.29 | -1.22 | 1.19 | 0.76 | 1.17 | -0.11 | 1.28 | 2.49 | 0.37
36 | Cc1ccc(C(=O)Nc2ccc(CN3CCN(C)CC3)c(C(F)(F)F)c2)cc1C#Cc1cnc2[nH]ncc2c1 [GZD824 Dimesylate] | 6.01 | 13.9 | 2.52 | 0.74 | 2.1 | 1.6 | 5.01 | 0.3 | 0.65 | 1.45
37 | O=C(Nc1cc(C(F)(F)F)cc(C(F)(F)F)c1)c1cc(Cl)ccc1O | -0.05 | -0.13 | -0.94 | 0.78 | 0.67 | 0.76 | 0.52 | 0.91 | 1.68 | -0.11
38 | Nc1nccc(Oc2ccc(NC(=O)c3c[nH]cc(-c4ccc(F)cc4)c3=O)cc2F)c1Cl | 1.51 | 14.9 | -0.78 | 0.3 | 0.92 | 1.01 | 6.76 | 0.86 | 0.57 | 0.36
